Laboratory results: PubChem BioAssay AID2205 (University of Pittsburgh Molecular Library Screening Center, 2009)
The whole screen tested about 200,000 compounds, of which about 1,600 (0.8%) were called active.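 The calls were made as follows: active = plate Z-score above 3 for both tubulin-high and condensed-nucleus cell shares, with cell loss under 80%, at 10 µM; inactive = the rest, inconclusive results apart.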 Only a selection was taken, and actives are over-represented in it overall.

Assay: tubulin staining increase by stabilizing compounds – imaging, high-content imaging, primary screen (AID 2205);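 as to % tubulin-high responders: anti alpha tubulin signal scored within the nucleus-defined area of each cell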;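 as to toxicity: 0% = mean cell density of plate MIN control wells and 100% = no cells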
Conditions: HeLa tubulin immunostaining HCS, 24 h, at 10 µM; % Hoechst-high responders: measured here: nuclear condensation Hoechst responders, stronger effect = higher value, share of cells brighter than vehicle mean+2SD; % tubulin-high responders: stronger effect = higher value, share of cells brighter than vehicle mean+2SD; toxicity: measured here: cytotoxicity by cell density

Row | Compound | % Hoechst-high responders [%] | % tubulin-high responders | toxicity [%]
1 | CCC1(C(=O)c2ccccc2)C(c2cccc([N+](=O)[O-])c2)C1(C(=O)OC)C(=O)OC (stereo unspecified) | 2.35 | 3.4% (inactive) | 3.29
2 | O=C(/C(=C/c1cccc(Cl)c1)c1nc2ccccc2[nH]1)c1ccccc1 | 42.6 | 47.1% (active) | 68.7
3 | Cc1ccc(S(=O)(=O)N(C)C)cc1NC(=O)c1ccccc1Br | 2.26 | 1.77% (inactive) | 6.59
4 | COc1ccccc1C1SCCN1C(=O)c1ccc([N+](=O)[O-])cc1 (stereo unspecified) | 3.5 | 3.9% (inactive) | 3.11
5 | COc1ccccc1NC(=O)C1=C(C)Nc2nc3ccccc3n2C1c1cccs1 (stereo unspecified) | 37.9 | 14.5% (active) | 54.8
6 | O=c1[nH]c(N2CCN(Cc3ccc4c(c3)OCO4)CC2)nc2c1CCCC2 | 3.51 | 5.89% (inactive) | 3.65
7 | O=c1oc(-c2ccco2)nc2sc3c(c12)CCCCC3 | 2.16 | 1.31% (inactive) | 7.63
8 | Cc1oc2cc([N+](=O)[O-])c(O)c([N+](=O)[O-])c2c1C(=O)c1ccc(Br)cc1 | 1.62 | 3.42% (inactive) | 6.71
9 | CCCCOc1ccc(NC(=O)[C@@H]2CCCN2C(=O)C2CCN(S(=O)(=O)c3ccc(C)cc3)CC2)cc1 | 12 | 23.9% (active) | 63.4
10 | O=C(NC1CCCCCC1)c1cccnc1Sc1ccc(Cl)cc1 | 1.73 | 4.58% (inactive) | 7.66
11 | O=C(Cn1nnc(-c2ccccc2)n1)N/N=C/c1ccc(-c2ccc(Cl)cc2)o1 | 2.75 | 3.12% (inactive) | 5.19
12 | Cc1ccccc1-c1nc(C#N)c(NCc2ccco2)o1 | 2.06 | 1.4% (inactive) | 7.65
13 | O=C(NN=C1CCC(=NNC(=O)c2cccnc2)CC1)c1cccnc1 | 2.04 | 1.75% (inactive) | 6.55
14 | O=C(COC(=O)C1CCCCC1)Nc1ccc([N+](=O)[O-])cc1 | 1.85 | 1.8% (inactive) | 7.95
15 | CCc1ccc(NC(=O)CC2C(=O)NCCN2C(=S)Nc2ccccc2)cc1 (stereo unspecified) | 3 | 3.9% (inactive) | 11.2
16 | c1ccc(C2CNCc3c2ccc2ccccc32)cc1 (stereo unspecified) | 32.1 | 14% (active) | 25.9
17 | Nc1ncc(-c2cc3ccccc3oc2=O)s1 | 2.39 | 5.77% (inactive) | 5
18 | N#CC1=C(N)Oc2c(sc3ccccc23)C1c1ccco1 (stereo unspecified) | 55.7 | 24.9% (active) | 32.3
19 | CCOC(=O)N1CCN(C(=O)c2ccccc2N(Cc2ccccc2)S(=O)(=O)c2ccc(OC)cc2)CC1 | 60.4 | 17.8% (active) | 42.6

Row | Compound | % Hoechst-high responders [%] | % tubulin-high responders | toxicity [%]
20 | CC(=O)Nc1ccc(S(=O)(=O)NC2(C(F)(F)F)C(=O)NC(C)=C2C#N)cc1 (stereo unspecified) | 0.651 | 0.947% (inactive) | 1.71
21 | CC(C(=O)NCC1CCCCC1)N(C)Cc1cccc(Cl)c1 (stereo unspecified) | 0.921 | 4.54% (inactive) | 21.1
22 | CCc1nc2ccccc2c(C(=O)NCc2ccc(OC)cc2)c1C | 2.73 | 2.02% (inactive) | 5.3
23 | Cc1cccc(OCCCC(=O)Nc2ccc(S(=O)(=O)N3CCCC3)cc2)c1 | 2.42 | 3.34% (inactive) | 1.31
24 | COc1ccc(C)cc1NC(=O)CSc1nnc(CC(=O)Nc2ccccc2F)n1C | 1.3 | 2.49% (inactive) | 3.08
25 | C=C(C)COc1ccc(-c2n[nH]c(C)c2-c2ccccc2)c(O)c1 | 2.28 | 3.77% (inactive) | 27.6
26 | COc1ccc([N+](=O)[O-])cc1NC(=O)CC1SC(=Nc2cccc(C)c2C)N(/N=C(\C)c2ccc(C)cc2)C1=O (stereo unspecified) | 1.74 | 1.39% (inactive) | 6.54
27 | CCOC(=O)c1c(C)[nH]c(C(=O)COc2ccc3c(c2)OCO3)c1C | 3.29 | 2.42% (inactive) | 11.4
28 | O=C(Nc1ccccc1)/C(=C/c1ccc([N+](=O)[O-])cc1)NC(=O)c1ccccc1 | 4.34 | 2.81% (inactive) | 7.05
29 | CCOC(=O)N/N=C/c1cn(Cc2ccccc2Cl)c2ccccc12 | 1.41 | 1.99% (inactive) | 3.67
30 | COc1ccc(C(=O)Nc2ccc(F)cc2F)cc1 | 1.66 | 1.84% (inactive) | 2.01
31 | CC(=O)c1ccc(S(=O)(=O)Nc2ccc(C(=O)NCC(c3ccccc3)N(C)C)cc2)cc1 (stereo unspecified) | 1.41 | 1.91% (inactive) | 3.99
32 | CCOC(=O)c1sc2nc(CSCC(=O)OCc3ccc(C(=O)OC)o3)[nH]c(=O)c2c1C | 1.26 | 1.86% (inactive) | 6.86
33 | CCOc1cccc(/C=N/N2C(=O)CSC2=S)c1O | 1.52 | 5.1% (inactive) | 14.4
34 | O=S(=O)(c1ccc(F)cc1)N1CCN(C(=S)NCc2ccco2)CC1 | 3.02 | 4.87% (inactive) | 5.01
35 | O=C(Nc1ccn(Cc2ccccc2)n1)c1cccc(F)c1 | 3.02 | 4.62% (inactive) | 3.61
36 | CCOC(=O)c1ccccc1NS(=O)(=O)c1ccc(OC)cc1 | 15.7 | 39.6% (active) | 61.3
37 | CCc1nnc(NS(=O)(=O)c2ccc(N=Cc3c(C)[nH]n(-c4ccc(C)cc4)c3=O)cc2)s1 | 2.28 | 1.91% (inactive) | 6.1
